Source: the supplement of paper PMC10849652
Targets with a hit are over-represented here; the source holds about 7,900 in all. About 0.6% of all pairs of compound and target were hits. A number with no mark means an inactive call.

Columns and labels:
Assay in all cases: log2 fold change, soluble protein after heating vs DMSO (PISA); higher = thermal stabilisation; K562 cells, 10 uM, 30 min; active = over 0.2 and 3.5 SD of the protein, either way, in both replicates (recomputed)
IRAK-1-4 Inhibitor I = compound: C1COCCN1CCN2C3=CC=CC=C3N=C2NC(=O)C4=CC(=CC=C4)[N+](=O)[O-] [IRAK-1-4 Inhibitor I]
Outline: (§1)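 K562 cells at 2×10^6 cells/mL were treated for 30 min with 10 μM compound, and aliquots were heated for 3 min over 48°C-58°C before pooling. Extraction used PBS with 0.5% NP-40 at 4°C, and soluble protein was the supernatant after 21,000xg for 90 min, measured by TMTpro 16plex LC-MS/MS with channel sums equalised. Thermal stability values, relative to control samples and from duplicates, are log2 fold changes.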

ibrutinib = compound: C=CC(=O)N1CCC[C@@H](n2nc(-c3ccc(Oc4ccccc4)cc3)c3c(N)ncnc32)C1 [ibrutinib]
Outline: as §1

ralimetinib = compound: CC(C)(C)Cn1c(N)nc2ccc(-c3[nH]c(C(C)(C)C)nc3-c3ccc(F)cc3)nc21 [ralimetinib]
Outline: as §1

[1] = compound: CC(C)(O)CC(=O)NCCn1ccc2ncnc(Nc3ccc(Oc4cccc(C(F)(F)F)c4)c(Cl)c3)c21
Outline: as §1

[2] = compound: CC(C)C1=C2N=C(C=C(N2N=C1)NCC3=CC=CC=C3)NCCCCCCN
Outline: as §1

[3] = compound: CC(C)C[C@@H](C=O)NC(=O)[C@H](CC(C)C)NC(=O)[C@H](CC(C)C)NC(=O)OCc1ccccc1
Outline: as §1

pinometostat = compound: CC(C)N(C[C@H]1O[C@@H](n2cnc3c(N)ncnc32)[C@H](O)[C@@H]1O)[C@H]1C[C@@H](CCc2nc3cc(C(C)(C)C)ccc3[nH]2)C1 [pinometostat]
Outline: as §1

[4] = compound: CC1=C(C2=C(C=C1)C(=O)C3=CC=CC=C3N2CCCN)C
Outline: as §1

[5] = compound: CC1=C(C=C(C=C1)NC(=O)C2=CC(=CC=C2)N(C)C)NC(=O)C3=CC=C(C=C3)O
Outline: as §1

[6] = compound: CC1=CC=C(C=C1)SC2=C3C=C(SC3=CN=C2)C(=O)N
Outline: as §1

[7] = compound: CC1=NC(=CC=C1)C2=C(N=C(N2)C(C)(C)C)C3=CC4=NC=CN=C4C=C3
Outline: as §1

Nexturastat A = compound: CCCCN(Cc1ccc(C(=O)NO)cc1)C(=O)Nc1ccccc1 [Nexturastat A]
Outline: as §1

vemurafenib = compound: CCCS(=O)(=O)Nc1ccc(F)c(C(=O)c2c[nH]c3ncc(-c4ccc(Cl)cc4)cc23)c1F [vemurafenib]
Outline: as §1

[8] = compound: CCCS(=O)(=O)Nc1ccc(F)c(C(=O)c2c[nH]c3ncc(Cl)cc23)c1F
Outline: as §1

[9] = compound: CCCc1cc(C)[nH]c(=O)c1CNC(=O)c1cc(-c2ccnc(N3CCN(C)CC3)c2)cc2c1cnn2C(C)C
Outline: as §1

givinostat = compound: CCN(CC)Cc1ccc2cc(COC(=O)Nc3ccc(C(=O)NO)cc3)ccc2c1 [givinostat]
Outline: as §1

barasertib = compound: CCN(CCCOc1ccc2c(Nc3cc(CC(=O)Nc4cccc(F)c4)[nH]n3)ncnc2c1)CCOP(=O)(O)O [barasertib]
Outline: as §1

[10] = compound: CC1=C(C=C(C=C1)NC(=O)C2=CC(=CC=C2)C(C)(C)C#N)NC3=CC4=C(C=C3)N=CN(C4=O)C
Outline: as §1

[11] = compound: CC1=C(C(CC(=O)N1)C2=CC=C(C=C2)C(F)(F)F)C(=O)NC3=C(C=C4C(=C3)C=NN4)F
Outline: as §1

[12] = compound: CC(=O)c1cnc2ccc(-c3cc(Cl)c(O)c(Cl)c3)nc2c1N[C@H]1CC[C@H](CN(C)C)CC1
Outline: as §1

UniProt Q9UQC2, sequence (Q9UQC2 whole entry, looked up): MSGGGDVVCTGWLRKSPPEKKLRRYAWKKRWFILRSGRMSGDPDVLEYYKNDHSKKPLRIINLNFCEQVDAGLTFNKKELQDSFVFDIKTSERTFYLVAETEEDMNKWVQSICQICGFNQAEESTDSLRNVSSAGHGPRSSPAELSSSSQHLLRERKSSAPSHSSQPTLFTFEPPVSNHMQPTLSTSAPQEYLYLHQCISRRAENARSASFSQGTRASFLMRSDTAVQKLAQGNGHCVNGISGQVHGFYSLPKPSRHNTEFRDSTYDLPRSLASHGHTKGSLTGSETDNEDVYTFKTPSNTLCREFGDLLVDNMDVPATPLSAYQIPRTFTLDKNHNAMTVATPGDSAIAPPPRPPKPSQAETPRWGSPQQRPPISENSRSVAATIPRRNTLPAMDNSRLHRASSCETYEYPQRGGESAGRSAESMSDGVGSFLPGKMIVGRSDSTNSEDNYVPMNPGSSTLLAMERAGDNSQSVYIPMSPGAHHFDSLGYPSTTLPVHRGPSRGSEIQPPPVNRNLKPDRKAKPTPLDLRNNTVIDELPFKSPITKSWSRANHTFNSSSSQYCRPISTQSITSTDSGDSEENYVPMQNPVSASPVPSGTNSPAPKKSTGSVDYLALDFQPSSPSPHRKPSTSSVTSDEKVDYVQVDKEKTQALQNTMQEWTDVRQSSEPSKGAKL
UniProt P21695, sequence (P21695 whole entry, looked up): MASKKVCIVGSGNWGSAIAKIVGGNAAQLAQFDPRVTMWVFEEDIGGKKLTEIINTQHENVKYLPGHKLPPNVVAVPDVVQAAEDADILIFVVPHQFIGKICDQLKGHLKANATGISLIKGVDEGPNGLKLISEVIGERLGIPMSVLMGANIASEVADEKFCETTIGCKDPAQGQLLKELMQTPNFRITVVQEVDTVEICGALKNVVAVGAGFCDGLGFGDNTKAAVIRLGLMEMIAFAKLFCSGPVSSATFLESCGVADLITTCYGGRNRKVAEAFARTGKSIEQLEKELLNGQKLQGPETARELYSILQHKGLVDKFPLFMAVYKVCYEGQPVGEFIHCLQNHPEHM
UniProt Q9Y324, sequence (Q9Y324 whole entry, looked up): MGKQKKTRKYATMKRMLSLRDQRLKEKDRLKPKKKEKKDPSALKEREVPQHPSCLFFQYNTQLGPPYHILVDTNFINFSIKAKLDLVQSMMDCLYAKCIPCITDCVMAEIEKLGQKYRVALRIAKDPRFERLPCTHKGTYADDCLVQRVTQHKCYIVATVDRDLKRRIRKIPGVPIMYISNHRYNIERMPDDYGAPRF
UniProt Q9UK97, sequence (Q9UK97 whole entry, looked up): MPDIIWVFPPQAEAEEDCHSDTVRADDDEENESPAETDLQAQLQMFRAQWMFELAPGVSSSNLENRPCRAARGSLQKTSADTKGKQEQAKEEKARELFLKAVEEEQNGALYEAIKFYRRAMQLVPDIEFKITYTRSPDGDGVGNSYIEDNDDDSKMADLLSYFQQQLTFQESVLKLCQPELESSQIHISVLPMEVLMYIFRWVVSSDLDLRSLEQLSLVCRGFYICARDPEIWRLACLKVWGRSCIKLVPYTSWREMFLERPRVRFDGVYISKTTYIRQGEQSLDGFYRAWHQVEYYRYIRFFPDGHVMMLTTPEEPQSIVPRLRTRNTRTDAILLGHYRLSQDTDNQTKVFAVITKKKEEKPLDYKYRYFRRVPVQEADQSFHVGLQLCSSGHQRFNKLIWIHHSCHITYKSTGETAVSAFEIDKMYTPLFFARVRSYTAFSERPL
UniProt Q8IVP5, sequence (Q8IVP5 whole entry, looked up): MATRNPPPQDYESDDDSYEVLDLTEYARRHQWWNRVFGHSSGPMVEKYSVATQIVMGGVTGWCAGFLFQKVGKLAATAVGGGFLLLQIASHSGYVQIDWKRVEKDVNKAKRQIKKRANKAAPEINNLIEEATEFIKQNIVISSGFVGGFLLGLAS
UniProt O43524, sequence (O43524 whole entry, looked up): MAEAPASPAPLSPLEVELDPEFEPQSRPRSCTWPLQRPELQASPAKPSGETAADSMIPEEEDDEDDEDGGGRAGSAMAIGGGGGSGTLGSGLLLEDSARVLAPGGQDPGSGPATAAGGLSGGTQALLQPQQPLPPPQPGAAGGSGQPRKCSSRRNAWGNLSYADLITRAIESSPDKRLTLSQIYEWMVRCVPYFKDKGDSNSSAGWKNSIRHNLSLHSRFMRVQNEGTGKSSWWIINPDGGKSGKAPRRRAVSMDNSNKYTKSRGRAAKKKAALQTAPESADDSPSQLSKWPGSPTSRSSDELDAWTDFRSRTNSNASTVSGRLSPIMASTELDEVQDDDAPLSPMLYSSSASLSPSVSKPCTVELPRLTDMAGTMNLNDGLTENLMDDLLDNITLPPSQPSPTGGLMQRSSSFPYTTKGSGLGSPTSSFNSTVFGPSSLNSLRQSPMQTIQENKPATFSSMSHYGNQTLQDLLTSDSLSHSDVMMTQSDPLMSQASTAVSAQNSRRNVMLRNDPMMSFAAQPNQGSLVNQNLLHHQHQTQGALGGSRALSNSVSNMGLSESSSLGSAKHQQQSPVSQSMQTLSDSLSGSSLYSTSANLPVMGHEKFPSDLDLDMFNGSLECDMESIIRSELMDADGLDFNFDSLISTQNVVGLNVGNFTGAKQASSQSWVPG
UniProt Q969S8, sequence (Q969S8 whole entry, looked up): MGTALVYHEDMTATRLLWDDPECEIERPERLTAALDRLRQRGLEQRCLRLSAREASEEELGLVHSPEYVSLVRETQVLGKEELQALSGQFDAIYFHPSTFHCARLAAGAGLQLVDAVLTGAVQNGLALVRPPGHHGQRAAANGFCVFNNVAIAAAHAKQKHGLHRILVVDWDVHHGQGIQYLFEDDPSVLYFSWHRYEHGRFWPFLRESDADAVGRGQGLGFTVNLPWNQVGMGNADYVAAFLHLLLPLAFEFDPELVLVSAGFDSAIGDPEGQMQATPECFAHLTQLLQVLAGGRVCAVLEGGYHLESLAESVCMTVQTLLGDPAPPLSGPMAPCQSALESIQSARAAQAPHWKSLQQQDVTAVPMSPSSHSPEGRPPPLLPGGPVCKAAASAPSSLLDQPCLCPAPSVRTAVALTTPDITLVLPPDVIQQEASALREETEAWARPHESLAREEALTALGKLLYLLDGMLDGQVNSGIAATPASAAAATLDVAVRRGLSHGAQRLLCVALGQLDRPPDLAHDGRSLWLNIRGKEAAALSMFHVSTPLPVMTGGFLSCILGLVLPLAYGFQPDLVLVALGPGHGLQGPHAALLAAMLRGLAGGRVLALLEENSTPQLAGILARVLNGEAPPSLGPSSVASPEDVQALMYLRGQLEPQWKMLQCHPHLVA
UniProt Q9HCG7, sequence (Q9HCG7 whole entry, looked up): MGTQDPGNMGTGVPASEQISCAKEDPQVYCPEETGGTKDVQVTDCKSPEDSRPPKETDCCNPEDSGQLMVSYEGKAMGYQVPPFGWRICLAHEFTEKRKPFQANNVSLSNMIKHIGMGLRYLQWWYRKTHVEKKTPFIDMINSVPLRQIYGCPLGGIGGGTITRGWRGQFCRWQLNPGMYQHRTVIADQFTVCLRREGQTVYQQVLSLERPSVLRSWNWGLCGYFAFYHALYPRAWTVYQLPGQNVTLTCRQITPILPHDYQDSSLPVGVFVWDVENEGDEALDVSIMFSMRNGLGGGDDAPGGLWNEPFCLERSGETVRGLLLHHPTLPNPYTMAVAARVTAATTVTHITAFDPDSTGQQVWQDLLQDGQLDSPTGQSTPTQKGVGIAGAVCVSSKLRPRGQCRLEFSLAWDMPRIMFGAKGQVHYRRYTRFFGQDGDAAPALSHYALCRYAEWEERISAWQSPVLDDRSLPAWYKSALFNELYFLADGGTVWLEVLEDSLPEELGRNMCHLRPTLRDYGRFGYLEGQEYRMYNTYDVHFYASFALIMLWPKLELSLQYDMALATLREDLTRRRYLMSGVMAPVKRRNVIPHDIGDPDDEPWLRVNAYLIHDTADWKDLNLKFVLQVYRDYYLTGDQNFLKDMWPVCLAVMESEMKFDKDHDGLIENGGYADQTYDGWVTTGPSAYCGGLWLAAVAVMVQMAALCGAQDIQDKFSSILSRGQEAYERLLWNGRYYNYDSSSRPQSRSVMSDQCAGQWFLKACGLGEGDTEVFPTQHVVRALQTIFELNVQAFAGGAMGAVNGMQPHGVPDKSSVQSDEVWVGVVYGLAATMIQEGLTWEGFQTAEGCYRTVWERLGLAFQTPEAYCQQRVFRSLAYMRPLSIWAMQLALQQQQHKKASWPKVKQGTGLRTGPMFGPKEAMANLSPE
UniProt Q8IVV7, sequence (Q8IVV7 whole entry, looked up): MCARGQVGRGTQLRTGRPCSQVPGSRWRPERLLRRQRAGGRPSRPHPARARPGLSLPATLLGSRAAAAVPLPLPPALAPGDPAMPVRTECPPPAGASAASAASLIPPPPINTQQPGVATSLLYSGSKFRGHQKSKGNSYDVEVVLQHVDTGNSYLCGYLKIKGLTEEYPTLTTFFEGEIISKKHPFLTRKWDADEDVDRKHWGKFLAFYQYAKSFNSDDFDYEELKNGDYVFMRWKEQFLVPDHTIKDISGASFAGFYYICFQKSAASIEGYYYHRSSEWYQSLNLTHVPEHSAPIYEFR
UniProt Q14956, sequence (Q14956 whole entry, looked up): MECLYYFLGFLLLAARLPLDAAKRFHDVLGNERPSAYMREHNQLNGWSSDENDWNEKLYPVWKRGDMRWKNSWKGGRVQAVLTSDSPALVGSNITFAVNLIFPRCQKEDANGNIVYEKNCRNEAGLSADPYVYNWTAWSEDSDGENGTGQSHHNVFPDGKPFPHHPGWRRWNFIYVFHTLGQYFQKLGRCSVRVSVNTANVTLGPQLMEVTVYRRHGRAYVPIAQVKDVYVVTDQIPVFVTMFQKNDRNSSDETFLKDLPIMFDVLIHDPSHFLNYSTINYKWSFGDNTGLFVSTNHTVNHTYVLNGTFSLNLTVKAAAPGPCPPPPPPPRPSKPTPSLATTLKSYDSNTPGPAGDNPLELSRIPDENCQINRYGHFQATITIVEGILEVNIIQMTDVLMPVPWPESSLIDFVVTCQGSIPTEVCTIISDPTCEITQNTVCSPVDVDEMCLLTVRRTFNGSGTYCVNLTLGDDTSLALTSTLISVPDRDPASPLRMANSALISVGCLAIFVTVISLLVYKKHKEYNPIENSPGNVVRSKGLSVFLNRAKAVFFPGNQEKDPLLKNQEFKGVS

Row | Target | log2 fold change (IRAK-1-4 Inhibitor I) | log2 fold change (ibrutinib) | log2 fold change (ralimetinib) | log2 fold change [1] | log2 fold change [2] | log2 fold change [3] | log2 fold change (pinometostat) | log2 fold change [4] | log2 fold change [5] | log2 fold change [6] | log2 fold change [7] | log2 fold change (Nexturastat A) | log2 fold change (vemurafenib) | log2 fold change [8] | log2 fold change [9] | log2 fold change (givinostat) | log2 fold change (barasertib) | log2 fold change [10] | log2 fold change [11] | log2 fold change [12]
1 | FAT2 (UniProt Q9NYQ8) | 0.103 | 0.107 | 0.182 | -0.149 | -0.002 | 0.225 | 0.051 | 0.132 | -0.035 | -0.113 | -0.114 | 0.456 | -0.002 | 0.009 | -0.333 | 0.119 | 0.069 | – | – | –
2 | FCF1 (UniProt Q9Y324) | -0.083 | – | 0.223 | 0.032 | – | 0.074 | 0.334 | -1.04 (active) | -0.011 | -0.114 | -0.187 | 0.271 | -0.139 | -0.167 | 0.324 | – | – | 0.017 | – | –
3 | GOLGA6B (UniProt A6NDN3) | -0.034 | 0.013 | – | 0.025 | 0.165 | – | -0.137 | – | – | – | 0.033 | -0.099 | 0.882 (active) | – | -0.113 | 0.002 | 0.011 | -0.035 | -0.19 | –
4 | HBZ, A0A494C057 | – | 0.284 | – | – | -0.054 | – | – | – | – | – | – | – | – | – | 0.051 | 0.109 | 0.013 | – | -0.145 | –
5 | HDAC10 (UniProt Q969S8) | – | -0.01 | 0.006 | – | -0.124 | -0.026 | – | -0.287 | 0.027 | -0.001 | – | – | 0.231 | 0.046 | 0.056 | 0.153 | -0.117 | – | 0.037 | 0.137
6 | FUNDC1 (UniProt Q8IVP5) | – | -0.023 | – | – | – | – | – | – | – | 0.118 | – | – | – | -0.013 | -0.285 | – | 0.052 | 0.007 | – | –
7 | H3-3A (UniProt P84243) | – | -0.016 | – | – | -0.07 | – | – | 0.656 (active) | – | 0.078 | – | – | 0.149 | 0.102 | 0.118 | 0.267 | 0.101 | -0.205 | -0.004 | –
8 | GBA2 (UniProt Q9HCG7) | -0.082 | -0.027 | – | 0.048 | 0.326 | – | 0.121 | -0.003 | – | -0.043 | 0 | 0.051 | 0 | -0.032 | -0.076 | -0.02 | 0.008 | -0.079 | 0.003 | -0.073
9 | GREB1 (UniProt Q4ZG55) | 0.04 | – | – | -0.032 | 0.26 | – | -0.095 | 0.066 | – | – | -0.338 | 0.755 (active) | 0.047 | – | – | 0.294 | – | -0.003 | – | 0.037
10 | HNRNPK isoform 3 (UniProt P61978) | -0.011 | -0.001 | 0.03 | 0.087 | 0.075 | 0.041 | -0.021 | 0.21 | 0.027 | – | 0.066 | 0.085 | -0.066 | – | -0.067 | 0.062 | -0.136 | -0.015 | -0.039 | –
11 | FMR1 (UniProt Q06787) | 0.091 | – | 0.036 | – | 0.149 | 0.056 | 0.153 | – | 0.036 | -0.066 | -0.163 | – | – | -0.094 | -0.068 | -0.203 | – | -0.023 | – | –
12 | GPNMB (UniProt Q14956) | – | – | – | 0 | 0.108 | – | – | – | – | – | – | 1.64 (active) | – | – | – | 0.671 | – | – | – | –
13 | FBXO9 (UniProt Q9UK97) | -0.034 | -0.119 | 0.137 | – | -0.101 | 0.088 | 0.038 | 0.137 | 0.009 | 0.064 | -0.025 | – | 0 | 0.061 | 0.052 | 0.111 | 0.117 | – | -0.062 | –
14 | GAB2 (UniProt Q9UQC2) | -0.097 | – | 0.059 | -0.242 | -0.616 | 0.094 | 0.081 | 0.004 | -0.21 | 0.022 | 0.077 | 0.075 | -0.071 | -0.349 | 0.099 | 0.101 | – | -0.053 | – | -0.573
15 | FIZ1 (UniProt Q96SL8) | -0.14 | – | – | 0.017 | – | – | 0.123 | – | – | – | -0.047 | 0.102 | 0.13 | – | -0.022 | – | – | -0.164 | 0.121 | –
16 | FOXO3 (UniProt O43524) | -0.046 | – | -0.083 | 0.086 | -0.091 | 0.234 | 0 | 0.081 | -0.039 | 0.037 | 0.119 | 0.024 | -0.023 | 0.017 | -0.159 | 0.012 | – | 0.247 | – | -0.427
17 | GSE1 (UniProt Q14687) | – | 0.057 | -0.065 | – | – | 0.003 | – | – | 0.071 | – | – | – | -0.13 | – | – | – | 0.232 | – | 0.044 | –
18 | GPD1 (UniProt P21695) | – | 0.059 | -0.141 | 0.079 | 0.268 | -0.051 | – | 0.009 | -0.046 | 0.021 | – | 0.653 (active) | 0.02 | -0.042 | -0.34 | 0.514 | 0.062 | 0.011 | 0.096 | -0.066
19 | GID4 (UniProt Q8IVV7) | – | 0.035 | -0.019 | 0.016 | 0.028 | 0.027 | – | -0.071 | 0.003 | -0.07 | – | 0.058 | -0.181 | -0.271 (active) | -0.035 | -0.03 | -0.1 | 0.028 | 0.023 | 0.025
20 | IFNGR1 (UniProt P15260) | – | 0.224 | -0.017 | -0.067 | 0.199 | 0.14 | – | -0.093 | 0.048 | -0.056 | – | 0.743 (active) | -0.124 | -0.181 | -0.174 | 0.281 | 0.028 | -0.246 | 0.054 | -0.086
